From the supplement of paper PMC3414501 come the findings set out here.

For assay [1], the system named is S. cerevisiae SK1 pCDA2-eGFP (USY613), sporulating. Kind of assay: CDA2-GFP sporulation assay sensitivity score (z-score vs DMSO controls); higher = stronger inhibition of sporulation, active = hit call of the paper.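 Further: active if sensitivity score above 5.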
For assay [2], the system named is S. cerevisiae NKY1551 his4x/his4B, sporulating. Description: HIS4 meiotic recombination assay sensitivity score (z-score vs DMSO controls); higher = stronger inhibition of sporulation/recombination, active = hit call of the paper.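 Further: active if sensitivity score above 5.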
Assay [3] relates to S. cerevisiae AD1-9 (efflux-pump deficient), vegetative growth in YPD. Kind of assay: growth sensitivity score (doubling time z-score vs DMSO controls); higher = slower growth, strongly negative scores also mark growth inhibition (complete suppression), active = hit call of the paper. Summed up: (§1)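 Optical density of Saccharomyces cerevisiae cultures in microtiter plates was followed every 15 min for 24 hours after seeding at an OD600 of 0.065. Eight solvent-only wells were run per experiment. Growth sensitivity scores were found by subtracting the solvent-only mean from the compound mean and dividing by the solvent-only standard deviation.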

The test system of assay [4] is S. cerevisiae BY4741 (wild-type), vegetative growth in YPD. Described as above. Summed up:
as §1

Where a name gives a salt, the structure may show the parent alone. Values without a mark were called inactive.

For the molecule `CCC(C)(C)N=C(NC#N)Nc1cccnc1` [Tocris-1355] (stock concentration (mM, diluted 1:100): 9.9), in assay [1], the “CDA2-GFP sporulation assay sensitivity score” value was 3.65. For the same molecule, the “HIS4 meiotic recombination assay sensitivity score” value in assay [2] is -1.39. The growth sensitivity score in assay [3] was -1.02; in assay [4] it was 0.46.
Taken in the same sequence, the figures for `O=c1c(O[C@@H]2O[C@H](CO)[C@@H](O)[C@H](O)[C@H]2O)c(-c2ccc(O)c(O)c2)oc2cc(O)cc(O)c12` [Isoquercetrin] (stock concentration (mM, diluted 1:100): 10) were -1.49, -0.48, -0.6 and 0.03.
Taken in the same sequence, the figures for `COc1ccccc1N1CCN(CCCNc2cc(=O)n(C)c(=O)n2C)CC1` [Urapidil hydrochloride] (stock concentration (mM, diluted 1:100): 10) were 1.04, -0.7, -0.84 and 0.85.
`CCCN1CCCC[C@H]1C(=O)Nc1c(C)cccc1C` [Ropivacaine hydrochloride] (stock concentration (mM, diluted 1:100): 7.7): in assay [1], the “CDA2-GFP sporulation assay sensitivity score” value was 3.5. For the same molecule, in assay [2], the “HIS4 meiotic recombination assay sensitivity score” value was 2.62. Also, the growth sensitivity score was -2 in assay [3] and -0.74 in assay [4].
With `Nc1nc2ccc(Cl)cc2c2nc(-c3ccco3)nn12` (stock concentration (mM, diluted 1:100): 10), the “CDA2-GFP sporulation assay sensitivity score” value in assay [1] is -3.14. Also, the “HIS4 meiotic recombination assay sensitivity score” value in assay [2] is -0.12. Further, the growth sensitivity score is 17.6 (active) in assay [3] and 5.26 (active) in assay [4].
Taken in the same sequence, the figures for `O=C(O)COCCN1CCN([C@H](c2ccccc2)c2ccc(Cl)cc2)CC1` [Levocetirizine] (stock concentration (mM, diluted 1:100): 10.7) were -2.92, -0.24, -1.54 and -0.8.
